The values that follow come from PubChem BioAssay (Tox21).

A short description of experiment [1]: Nuclear factor erythroid 2-related factor 2/antioxidant responsive element (Nrf2/ARE) small molecule agonists: qHTS cell viability counter screen in human keratinocytes (AID 1919968; active = well fitted curve in the direction sought with a large enough effect in the repeat runs; an effect the other way counts as inactive or inconclusive; also: nearly all actives have a fitted effect of over 55% in size; also: potency is read from the fitted curve at half-maximal effect). The gist of the method: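 After a 5 h attachment period, ARE-reporter keratinocytes were dosed with compounds in DMSO and then cultured 23 h at 37 C. Cell viability came from CellTiter-Fluor signal read after a further 1 h.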
For orientation: qHTS replaces the single test concentration by a dilution series.

Experiment [2] in a line: Nuclear factor erythroid 2-related factor 2/antioxidant responsive element (Nrf2/ARE) small molecule agonists: luciferase reporter gene qHTS assay in human keratinocytes (AID 1919969). Also: nearly all actives have a fitted effect of over 35% in size. Also: potency is read from the fitted curve at half-maximal effect.
For experiment [3], the target named is Gonadotropin-releasing hormone receptor (Homo sapiens) (UniProt P30968). Kind of experiment: Human gonadotropin-releasing hormone receptor (GnRHR) small molecule agonists, calcium flux assay in GnRHR-HEK293 cells (AID 1920063). Also: nearly all actives have a fitted effect of over 35% in size. The gist of the method: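 We seeded human GnRHR-expressing HEK293 cells for 18 hours, loaded them with calcium dye for an hour at 37 C, added test compounds, and recorded fluorescence intensity kinetically for three minutes.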
Gonadotropin-releasing hormone receptor (Homo sapiens), sequence (P30968 whole entry, looked up): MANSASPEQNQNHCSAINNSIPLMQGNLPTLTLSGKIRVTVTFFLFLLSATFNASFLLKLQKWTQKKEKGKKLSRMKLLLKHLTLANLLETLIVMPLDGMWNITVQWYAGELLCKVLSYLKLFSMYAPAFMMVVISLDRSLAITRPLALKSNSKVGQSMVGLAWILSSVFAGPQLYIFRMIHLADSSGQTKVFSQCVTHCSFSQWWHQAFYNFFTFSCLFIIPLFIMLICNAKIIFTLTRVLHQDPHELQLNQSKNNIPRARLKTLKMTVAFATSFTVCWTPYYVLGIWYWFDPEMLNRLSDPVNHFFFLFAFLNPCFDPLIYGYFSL

Experiment [4] addresses KiSS-1 receptor (Homo sapiens) (UniProt Q969F8). In words: Human kisspeptin (KISS1R) small molecule agonists, calcium flux assay in KISS1R-HEK293 cells (AID 1920064; active = well fitted curve in the direction sought with a large enough effect in the repeat runs; an effect the other way counts as inactive or inconclusive). An outline of the steps: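 Kinetic calcium assay, 1 s sampling over 3 min at Ex/Em 480/540, in HEK293 cells engineered with human KISS1R; compounds delivered in DMSO after 1 h dye loading.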
A short description of experiment [5]: G protein-coupled receptor (GPCR) small molecule agonists, calcium flux assay: HEK293 wild type cell line counter screen (AID 1920065). An outline of the steps: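 Calcium-sensitive dye, loaded 1 h at 37 C into cells cultured 18 h, reports compound-evoked calcium release as fluorescence (Ex/Em 480/540), measured over 3 min. Agonist mode; 15-point titrations, triplicate.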

Experiment [6] is described as follows: p53 small molecule agonists, cell-based qHTS assay with human liver microsomes (AID 1963577).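 Also: p53 response element beta-lactamase reporter cells with liver microsomes plus NADPH.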 The gist of the method: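 Steps: plate p53RE-bla cells, incubate 5 h at 37 C; add compound in DMSO; add microsomes (0.5 mg/mL final) and NADPH (0.5 mg/mL final); incubate 16 h at 37 C; add LiveBLAzer, 2 h RT; read fluorescence.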
The nature of experiment [7]: p53 small molecule agonists, cell-based qHTS assay with rat liver microsomes (AID 1963578). An outline of the steps:
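Metabolic activation is supplied by rat liver microsomes with NADPH (each 0.5 mg/mL final). p53RE-bla cells incubate with compound 16 h at 37 C; reporter activity is measured by LiveBLAzer fluorescence.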

The nature of experiment [8]: p53 small molecule agonists, cell-based qHTS assay with human liver microsomes: qHTS cell viability counter screen (AID 1963579). Also: nearly all actives have a fitted effect of over 45% in size. An outline of the steps: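 After the 460/530 nm beta-lactamase read, CellTiter-Glo was added to the same wells and luminescence measured after 30 min at room temperature, giving viability of p53RE-bla cells treated 16 h with compounds plus microsomes and NADPH.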

Experiment [9] in a line: p53 small molecule agonists, cell-based qHTS assay with rat liver microsomes: qHTS cell viability counter screen (AID 1963580). Also: nearly all actives have a fitted effect of over 45% in size. The gist of the method: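 HCT-116 p53RE-bla, 4,000 cells/well, 5 h pre-incubation; cpd + rat liver microsomes 0.5 mg/mL + NADPH 0.5 mg/mL (final); 16 h, 37 C; CellTiter-Glo, 30 min RT; luminescence.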
The nature of experiment [10]: p53 small molecule agonists, cell-based qHTS assay: qHTS cell viability counter screen (AID 1963581). Also: nearly all actives have a fitted effect of over 45% in size. An outline of the steps:
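Following 5 h attachment, HCT-116 p53RE-bla cells took up compound for 16 h at 37 C; the reporter was read with B/G FRET substrate (2 h RT), and viability then via CellTiter-Glo ATP luminescence.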

Experiment [11] deals with 5-hydroxytryptamine receptor 2A (Homo sapiens) (UniProt P28223). Kind of experiment: 5-hydroxytryptamine receptor 2A (HTR2A) small molecule agonists, cell-based qHTS assay (AID 1963587). Also: nearly all actives have a fitted effect of over 30% in size. Also: potency is read from the fitted curve at half-maximal effect. The gist of the method:
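Kinetic calcium-flux fluorescence (2 min, 1 sec intervals) after compound addition in agonist mode. HTR2A-CHO cells were cultured 18 h, then dye-loaded 1 h at 37 C.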

Experiment [12] has as its target Muscarinic acetylcholine receptor M1 (Homo sapiens) (UniProt P11229). Kind of experiment: Cholinergic receptor muscarinic 1 (CHRM1) small molecule antagonists, cell-based qHTS assay (AID 1963588). Also: nearly all actives have a fitted effect of over 40% in size. An outline of the steps:
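CHRM1-CHO calcium-flux assay, antagonist mode. Cells were seeded 18 h, dye-loaded 1 h at 37 C and given compound for 5 min at RT, then acetylcholine was added at 50nM. FDSS fluorescence was read 3 min; 15 concentrations, three runs.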

The target is the same in experiment [13]. Kind of experiment: Cholinergic receptor muscarinic 1 (CHRM1) small molecule agonists, cell-based qHTS assay (AID 1963589). Also: nearly all actives have a fitted effect of over 35% in size. An outline of the steps:
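Measures agonist-induced intracellular calcium rise. Stable human CHRM1 CHO line, 1 h dye load at 37 C, compounds from DMSO, kinetic fluorescence read.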

The target in experiment [14] is Beta-2 adrenergic receptor (Homo sapiens) (UniProt P07550). In words: Adrenergic beta2 receptor (ADRB2) small molecule antagonists, cell-based qHTS assay (AID 1963592). Also: series mostly up to about 92 µM; nearly all actives have a fitted effect of over 50% in size. The gist of the method:
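Cells (CHO, stable ADRB2 overexpression) incubated 18-20hr at 37C; compounds added from DMSO; agonist mix (1nM isoproterenol, 100uM IBMX, 25uM Ro-20-1724) added; 0.5hr RT; d2-cAMP and anti-cAMP-cryptate added; 1hr RT; 665/615 nm read.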

For experiment [15], the target named is D(2) dopamine receptor (Homo sapiens) (UniProt P14416). Kind of experiment: Dopamine D2 receptor (DRD2) small molecule agonists, cell-based qHTS assay (AID 1963594). Also: nearly all actives have a fitted effect of over 35% in size. An outline of the steps:
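cAMP accumulation in DRD2-HEK293 cells measured by HTRF after 1 h detection; compounds added 10 min before NKH477 (200nM […]) forskolin-analogue stimulation, 30 min at room temperature, with Ro20-1724 present at 0.1 mM final.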

The target in experiment [16] is 5-hydroxytryptamine receptor 2A (Homo sapiens) (UniProt P28223). In words: 5-hydroxytryptamine receptor 2A (HTR2A) small molecule antagonists, cell-based qHTS assay (AID 1963586). Also: nearly all actives have a fitted effect of over 45% in size. Also: potency is read from the fitted curve at half-maximal effect. An outline of the steps: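 Antagonist-mode intracellular calcium assay: DOI (4 nM) added after 5 min compound pre-incubation at room temperature to dye-loaded HTR2A-CHO cells. Fluorescence followed for 3 min, sampled every second.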
5-hydroxytryptamine receptor 2A (Homo sapiens), sequence (P28223 whole entry, looked up): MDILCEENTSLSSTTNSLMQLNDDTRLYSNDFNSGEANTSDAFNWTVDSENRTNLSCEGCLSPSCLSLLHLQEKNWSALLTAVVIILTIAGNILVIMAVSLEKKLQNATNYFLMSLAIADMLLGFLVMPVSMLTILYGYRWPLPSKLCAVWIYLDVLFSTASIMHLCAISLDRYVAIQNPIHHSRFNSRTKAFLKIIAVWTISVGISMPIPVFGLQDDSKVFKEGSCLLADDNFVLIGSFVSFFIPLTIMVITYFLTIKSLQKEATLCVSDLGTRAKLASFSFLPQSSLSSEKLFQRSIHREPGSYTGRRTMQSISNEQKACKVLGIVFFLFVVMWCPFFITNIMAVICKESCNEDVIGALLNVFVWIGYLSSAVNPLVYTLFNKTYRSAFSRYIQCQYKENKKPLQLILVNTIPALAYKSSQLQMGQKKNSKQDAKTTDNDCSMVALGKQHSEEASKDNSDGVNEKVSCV

Experiment [17] concerns the target D(2) dopamine receptor (Homo sapiens) (UniProt P14416). In words: Dopamine D2 receptor (DRD2) small molecule antagonists, cell-based qHTS assay (AID 1963595; active = well fitted inhibition curve with a large enough effect in the signal ratio in the repeat runs, with a control signal flat; the % refers to the signal ratio). The gist of the method:
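Readout: HTRF cAMP, cAMP-d2 competing with cellular cAMP for anti-cAMP cryptate, read after 1 h. Cells: DRD2-HEK293. Conditions: 0.1 mM Ro20-1724, 12 nM quinpirole, 200 nM NKH477, 30 min RT.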

A short description of experiment [18]: p53 small molecule agonists, cell-based qHTS assay (AID 1963582; active = well fitted activation curve with a large enough effect in the signal ratio in the repeat runs, not every such curve was filed as active; the % refers to the signal ratio). The gist of the method:
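In this cell-based concentration-response screen, a p53 response element drives beta-lactamase; cells received DMSO-borne compounds after 5 h culture and were incubated a further 16 h before FRET substrate development.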

Experiment [19] in a line: cAMP Responsive Elements (CRE) small molecule agonists, cell-based qHTS assay (AID 1963590). The gist of the method: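 A CRE-responsive beta-lactamase reporter in HEK 293T cells was used. Treatment ran 3 h at 37 C; detection used LiveBLAzer B/G FRET substrate for 2 h at room temperature.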
Experiment [20] in a line: cAMP Responsive Elements (CRE) small molecule antagonists, cell-based qHTS assay (AID 1963591; active = well fitted inhibition curve with a large enough effect in the signal ratio in the repeat runs, not every such curve was filed as active; the % refers to the signal ratio). An outline of the steps:
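HEK293T cells carrying a CRE-driven beta-lactamase reporter receive compound and NKH477 (0.25 uM final) for 3 h. Fluorescence from LiveBLAzer B/G FRET substrate is read after 2 h at room temperature.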

Unmarked numbers belong to inactive results. Results filed as inconclusive are left out. Calls of active or inactive are those of the source. Unless noted, calls follow the shape of the full dose curve.

KiSS-1 receptor (Homo sapiens), sequence (Q969F8 whole entry, looked up): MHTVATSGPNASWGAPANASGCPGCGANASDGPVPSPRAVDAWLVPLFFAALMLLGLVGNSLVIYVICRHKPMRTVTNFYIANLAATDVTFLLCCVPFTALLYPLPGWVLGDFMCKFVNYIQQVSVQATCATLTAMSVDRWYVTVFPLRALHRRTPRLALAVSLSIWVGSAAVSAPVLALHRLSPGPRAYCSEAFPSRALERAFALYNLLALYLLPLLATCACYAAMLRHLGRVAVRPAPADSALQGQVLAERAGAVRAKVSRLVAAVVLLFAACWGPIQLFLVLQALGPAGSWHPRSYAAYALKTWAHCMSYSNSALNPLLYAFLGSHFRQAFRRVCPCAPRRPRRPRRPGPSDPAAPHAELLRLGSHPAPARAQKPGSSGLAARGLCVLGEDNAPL
Beta-2 adrenergic receptor (Homo sapiens), sequence (P07550 whole entry, looked up): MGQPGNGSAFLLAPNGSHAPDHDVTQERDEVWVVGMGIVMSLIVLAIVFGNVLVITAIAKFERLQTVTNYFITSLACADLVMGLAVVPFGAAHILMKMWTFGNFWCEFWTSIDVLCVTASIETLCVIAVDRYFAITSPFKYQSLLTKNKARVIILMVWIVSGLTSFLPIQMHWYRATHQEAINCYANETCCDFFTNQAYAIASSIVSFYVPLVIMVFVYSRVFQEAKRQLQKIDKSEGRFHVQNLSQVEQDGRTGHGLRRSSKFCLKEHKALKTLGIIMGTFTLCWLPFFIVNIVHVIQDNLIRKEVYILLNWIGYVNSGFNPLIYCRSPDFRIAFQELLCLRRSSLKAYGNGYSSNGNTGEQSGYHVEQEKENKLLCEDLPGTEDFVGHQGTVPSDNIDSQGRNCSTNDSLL
Muscarinic acetylcholine receptor M1 (Homo sapiens), sequence (P11229 whole entry, looked up): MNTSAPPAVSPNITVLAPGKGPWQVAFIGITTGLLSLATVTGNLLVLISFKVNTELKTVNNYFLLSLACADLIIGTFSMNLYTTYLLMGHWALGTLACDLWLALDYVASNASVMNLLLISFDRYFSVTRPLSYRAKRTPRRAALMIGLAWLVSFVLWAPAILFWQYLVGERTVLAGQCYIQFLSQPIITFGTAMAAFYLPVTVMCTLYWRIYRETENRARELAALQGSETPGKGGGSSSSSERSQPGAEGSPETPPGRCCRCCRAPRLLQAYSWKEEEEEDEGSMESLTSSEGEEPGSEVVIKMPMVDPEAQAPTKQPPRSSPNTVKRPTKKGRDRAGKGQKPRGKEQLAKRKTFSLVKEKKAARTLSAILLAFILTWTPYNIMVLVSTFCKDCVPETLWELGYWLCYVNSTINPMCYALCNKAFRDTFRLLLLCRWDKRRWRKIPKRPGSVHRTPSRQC
D(2) dopamine receptor (Homo sapiens), sequence (P14416 whole entry, looked up): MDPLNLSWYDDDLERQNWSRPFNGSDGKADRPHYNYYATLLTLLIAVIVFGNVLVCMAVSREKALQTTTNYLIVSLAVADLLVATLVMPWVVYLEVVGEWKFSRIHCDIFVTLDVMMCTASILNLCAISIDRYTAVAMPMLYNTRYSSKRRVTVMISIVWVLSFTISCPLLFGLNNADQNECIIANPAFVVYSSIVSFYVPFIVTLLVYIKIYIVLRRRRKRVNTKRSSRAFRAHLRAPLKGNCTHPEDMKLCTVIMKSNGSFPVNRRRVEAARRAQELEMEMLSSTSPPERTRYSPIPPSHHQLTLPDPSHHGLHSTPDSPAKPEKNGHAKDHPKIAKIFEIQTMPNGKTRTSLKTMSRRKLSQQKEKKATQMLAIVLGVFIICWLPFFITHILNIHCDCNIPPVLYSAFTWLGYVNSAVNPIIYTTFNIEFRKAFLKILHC

As to `CCC(C)(NC(=O)c1cc(Cl)c(C)c(Cl)c1)C(=O)CCl` (centres undefined), the Potency was 24.5 µM (active) in [1], 1.54 µM (active) in experiment [2] and 49.3 µM (active) in [11]. Also, the Potency result in experiment [3], in [4], in experiment [5], in experiment [6], in [7] and in [8] was “inactive” throughout. The Potency entry in [9], in [10], in experiment [12], in [13], in experiment [14] and in experiment [15] was “inactive” throughout.

Take `c1ccc2c(c1)Sc1ccccc1N2CC1CN2CCC1CC2` (centres undefined): in [1], the Potency was 33.5 µM (active). Also, the Potency entry in experiment [2], in experiment [3], in experiment [4], in [5], in experiment [6] and in experiment [7] was “inactive” throughout. Further, the Potency entry in [8], in experiment [9], in experiment [10], in experiment [16], in experiment [12] and in experiment [13] was “inactive” in each case. Moreover, the Potency result in experiment [14], in [15] and in experiment [17] was “inactive” in each case.

In the case of `C[C@]12C=CC(=O)C=C1CC[C@@H]1[C@@H]2CC[C@@]2(C)[C@H]1CC[C@]2(C)O`, the Potency result in experiment [1], in [2], in experiment [3], in experiment [4], in experiment [5] and in experiment [6] was “inactive” throughout. In addition, the Potency result in [7], in [8], in experiment [9], in [18], in [16] and in experiment [11] was “inactive” throughout. For the same compound, the Potency entry in experiment [12], in experiment [13], in experiment [14] and in experiment [17] was “inactive” throughout.

`Clc1ccccc1N1CCNCC1`: the Potency result in experiment [1], in experiment [2], in experiment [3], in experiment [4], in [5] and in experiment [6] was “inactive” each time. The Potency result in experiment [7], in experiment [8], in experiment [9], in experiment [18], in experiment [12] and in experiment [13] was “inactive” each time. Further, the Potency entry in experiment [19], in [20] and in experiment [15] was “inactive” throughout. The Potency in [16] was 1.16 µM (active).

Take `C1CCNCC1`: the Potency entry in experiment [1], in [2], in [3], in experiment [4], in experiment [5] and in [6] was “inactive” each time. The Potency entry in [7], in [8], in experiment [9], in experiment [18], in experiment [11] and in experiment [12] was “inactive” in each case. Also, the Potency result in [13], in experiment [19], in experiment [20], in [14] and in experiment [15] was “inactive” throughout.

For the compound `Oc1ccc(Cc2ccc(O)cc2)cc1`, the Potency result in experiment [1], in experiment [2], in experiment [3], in [4], in experiment [5] and in [6] was “inactive” throughout. For the same compound, the Potency result in [7], in experiment [8], in [9], in experiment [18], in experiment [11] and in [12] was “inactive” each time. For the same compound, the Potency result in experiment [13], in experiment [19], in experiment [20], in experiment [14], in experiment [15] and in experiment [17] was “inactive” each time.

On to `CCc1ccc(C(=O)NN(C(=O)c2cc(C)cc(C)c2)C(C)(C)C)cc1`, for which the Potency result in experiment [1], in experiment [2], in experiment [3], in [4], in [5] and in experiment [6] was “inactive” each time. For the same compound, the Potency entry in experiment [7], in experiment [8], in experiment [9], in experiment [10], in [16] and in experiment [11] was “inactive” throughout. In addition, the Potency entry in experiment [13], in [14], in [15] and in experiment [17] was “inactive” in each case.
